Each structure is given as a SMILES string. Values without a mark were called inactive. The source made the active and inactive calls. Calls follow the shape of the full dose curve.
% is scaled to controls: 0 for no effect and ±100 for the full control effect.

Acetylcholinesterase (Homo sapiens), sequence (P22303 whole entry, looked up): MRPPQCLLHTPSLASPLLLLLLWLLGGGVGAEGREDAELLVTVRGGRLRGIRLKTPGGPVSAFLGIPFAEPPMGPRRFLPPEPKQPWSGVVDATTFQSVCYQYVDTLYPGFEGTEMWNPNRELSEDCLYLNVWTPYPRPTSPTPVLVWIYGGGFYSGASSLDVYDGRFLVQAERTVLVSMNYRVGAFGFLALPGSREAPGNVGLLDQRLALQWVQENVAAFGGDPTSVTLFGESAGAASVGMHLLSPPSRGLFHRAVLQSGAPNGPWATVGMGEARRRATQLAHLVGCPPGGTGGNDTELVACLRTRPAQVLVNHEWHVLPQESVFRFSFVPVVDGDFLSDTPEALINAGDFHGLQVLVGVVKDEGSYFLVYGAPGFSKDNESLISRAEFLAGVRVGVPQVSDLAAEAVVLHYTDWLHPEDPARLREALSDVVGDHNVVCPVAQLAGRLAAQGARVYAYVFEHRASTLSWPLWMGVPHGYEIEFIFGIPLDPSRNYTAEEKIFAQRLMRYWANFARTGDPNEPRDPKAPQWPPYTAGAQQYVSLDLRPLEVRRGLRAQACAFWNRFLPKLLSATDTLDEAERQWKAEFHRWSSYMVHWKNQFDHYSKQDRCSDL

This assay addresses Acetylcholinesterase (Homo sapiens) (UniProt P22303). Description: Acetylcholinesterase (AChE) small molecule antagonists: enzyme-based qHTS assay with human liver microsomes (AID 1347399). Also: nearly all actives have a fitted effect of over 60% in size. The conditions noted are these: Potency: qHTS inhibition; outcome: qHTS inhibition; series mostly up to 115 µM; activity change, negative = inhibition: at the top concentration. In short, it runs like this: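 Recombinant human AChE (50 mU/mL in the enzyme mix) and human liver microsomes (0.25 mg/mL final) were preincubated with compound and NADPH (0.25 mg/mL final) for 30 min at 37 C. Acetylthiocholine/DTNB was then added; thiocholine was read colorimetrically after 10 min at room temperature.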
For orientation: Quantitative high-throughput screening tests each substance at several concentrations.
As to `CN(C)C=O`, the Potency result is “inactive”. `CC(=O)Oc1ccc(C(=C2CCCCC2)c2ccc(OC(C)=O)cc2)cc1`: the “activity change, negative = inhibition” value is -3.83% [at 53 µM]. Same read-out and setting: in the case of `[Cl][Bi]([Cl])([c]1ccccc1)([c]1ccccc1)[c]1ccccc1` it was -0.153%; in that of `CCCCCCCC/C=C\CCCCCCCC(=O)NCc1ccc(O)c(OC)c1`, 0% [at 53 µM]; in that of `C=CC(C)(C)O`, 0.654%. The same measure, in the same setting: in the case of `CC(=O)c1ccc2c(c1)N(CCCN(C)C)c1ccccc1S2` it was -0.885% [at 53 µM].

Consider `CCCCOC(=O)C(C)OC(=O)CCC` (stereo not given), for which the “activity change, negative = inhibition” value was 3.37%.

In the case of `CCc1c(C(=O)O)c(=O)cnn1-c1ccc(Cl)cc1`, the “activity change, negative = inhibition” value is 0.238%. Still for that read-out and setting: the result for `CCNC(=O)/C=C/c1cccc(Br)c1` reads -0.168% [at 53 µM].

`CC(=O)[O][Al][O]C(C)=O`: the “activity change, negative = inhibition” value is 0.747%. `CCC(=O)O[C@@H]1C[C@H]2CC[C@]1(C)C2(C)C`: the “activity change, negative = inhibition” value was 0.764%. On to `C1COCO1`, for which the “activity change, negative = inhibition” value was -0.223%. In the case of `S=c1nc[nH]c2nc[nH]c12`, the Potency result was “inactive”. As to `CC12CCC(C1)C(C)(C)C2O` (stereo not given), the “activity change, negative = inhibition” value was 0.189%. In the case of `O=C(Nc1ccccc1)Nc1ccccc1`, the “activity change, negative = inhibition” value was -0.653%. In the case of `CCCc1c2oc(C(=O)O)cc(=O)c2cc2c(=O)cc(C(=O)O)n(CC)c12`, the “activity change, negative = inhibition” value is -0.973% [at 53 µM]. On the same count and under the same terms, the result for `CC(C)Cn1cnc2c1c(=O)n(C)c(=O)n2C` reads 1.17% [at 53 µM]; that for `Cc1c(Nc2ncccc2C(=O)O)cccc1C(F)(F)F`, 1.45% [at 53 µM]; that for `CC1=C2[C@@H]([C@H](C)CC[C@H]2/C=C(\C)C(=O)O)[C@H](O)C1`, -2.57%. As to `CCC(C)(C)c1ccc(CC(C)CN2C[C@@H](C)O[C@@H](C)C2)cc1` (stereo not given in full), the “activity change, negative = inhibition” value was 0.147% [at 53 µM]. Consider `CC(CCO)CCc1ccccc1` (stereo not given), for which the “activity change, negative = inhibition” value is 0.0764%. Consider `CCOCC(=O)O`, for which the Potency entry was “inactive”. In the case of `ClC1=C(Cl)C1(Cl)Cl`, the “activity change, negative = inhibition” value is 0.24%.

For `O=C(O)CP(=O)(O)O`, the “activity change, negative = inhibition” value is 1.47% [at 53 µM]. As for `CC(=O)c1ccc(C(C)=O)cc1`, the “activity change, negative = inhibition” value is -1.19%.
